Experimental data published in PubChem BioAssay (NCI).
This is part of a sample that, as a whole, favours compounds with a hit. Of some 79,000 tested, about 15% had one in any assay. Calls of active or inactive are those of the source. No stated cut-off is given here; in the data, active means growth inhibition above about 70%; inactive means the rest.

Assays:
[1] = NCI Yeast Anticancer Drug Screen. Data for the mlh1 strain (AID 171);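 further: 0% = growth of vehicle-treated control cultures of the same strain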; settings: S. cerevisiae mlh1 strain growth inhibition, active compounds read high
Procedure, shortened: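 Yeast carrying a defined genetic alteration in DNA damage repair or cell cycle control were exposed to test compounds. Growth inhibition was measured relative to vehicle-treated controls.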

[2] = NCI Yeast Anticancer Drug Screen. Data for the sgs1 strain (AID 173);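 further: 0% = growth of vehicle-only control cultures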; settings: S. cerevisiae sgs1 mutant, active compounds read high
Procedure, shortened: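 Yeast mutant strains carrying defined defects in DNA damage repair or cell cycle control were exposed to test compounds. Growth inhibition was scored against vehicle-treated controls.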

[3] = NCI Yeast Anticancer Drug Screen. Data for the mlh1 rad18 strain (AID 175); settings: S. cerevisiae mlh1 rad18 strain growth inhibition, active compounds read high
Procedure, shortened: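 Growth inhibition of the yeast strain was measured after compound exposure and expressed relative to vehicle-treated controls. The strain carries defined defects in DNA damage repair.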

[4] = NCI Yeast Anticancer Drug Screen. Data for the rad18 strain (AID 177); settings: S. cerevisiae rad18 mutant growth inhibition, active compounds read high
Procedure, shortened: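 Yeast carrying a defined DNA damage repair alteration were exposed to compounds. Growth inhibition was expressed relative to vehicle-treated controls.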

[5] = NCI Yeast Anticancer Drug Screen. Data for the rad52 strain (AID 147);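 further: 0% = growth of vehicle-treated control cultures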; settings: S. cerevisiae rad52 mutant growth inhibition, active compounds read high
Procedure, shortened: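 Yeast strain carrying a DNA damage repair alteration was exposed to test compounds. Growth inhibition was measured relative to vehicle-treated controls.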

[6] = NCI Yeast Anticancer Drug Screen. Data for the wt1 strain (AID 149);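 further: 0% = growth of vehicle-treated wt1 cultures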; settings: S. cerevisiae wt1 strain (SPY 50644) growth inhibition, active compounds read high
Procedure, shortened: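 The wt1 strain was treated with compounds, and growth was compared with vehicle-treated cultures to give inhibition.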

[7] = NCI Yeast Anticancer Drug Screen. Data for the rad50EPP+ strain (AID 151);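 further: 0% = growth of vehicle-treated control cultures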; settings: S. cerevisiae rad50 mutant strain, active compounds read high
Procedure, shortened: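 Yeast strain carrying rad50 alteration (rad50EPP+) exposed to compounds; growth inhibition measured relative to vehicle-treated controls.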

[8] = NCI Yeast Anticancer Drug Screen. Data for the mgt1 strain (AID 153); settings: S. cerevisiae mgt1 mutant growth inhibition, active compounds read high
Procedure, shortened: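 Yeast mgt1 strain (DNA repair/cell-cycle alteration panel) exposed to compounds; growth inhibition measured relative to vehicle-treated controls.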

[9] = NCI Yeast Anticancer Drug Screen. Data for the mec2-1 strain (AID 157); settings: S. cerevisiae mec2-1 strain, active compounds read high
Procedure, shortened: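 mec2-1 yeast strain, carrying an alteration in DNA damage repair or cell cycle control, was exposed to compounds; growth inhibition was measured relative to vehicle-treated controls.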

[10] = NCI Yeast Anticancer Drug Screen. Data for the rad14 strain (AID 159);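 further: 0% = growth of vehicle-treated control cultures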; settings: S. cerevisiae rad14 strain growth inhibition, active compounds read high
Procedure, shortened: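 Readout: yeast growth inhibition, referenced to vehicle-only cultures. Strain bears a defined alteration in DNA damage repair.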

[11] = NCI Yeast Anticancer Drug Screen. Data for the sgs1 mgt1 strain (AID 161);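 further: 0% = growth of cultures given vehicle only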; settings: S. cerevisiae sgs1 mgt1 strain, active compounds read high
Procedure, shortened: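 Yeast cells carrying a defined DNA-repair defect were exposed to test compounds. Growth inhibition was measured relative to vehicle-treated controls.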

[12] = NCI Yeast Anticancer Drug Screen. Data for the cln2 rad14 strain (AID 165);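 further: 0% = growth equal to vehicle treated cultures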; settings: S. cerevisiae cln2 rad14 strain, active compounds read high
Procedure, shortened: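 Yeast carrying cln2 and rad14 alterations (cell cycle control and DNA damage repair) were exposed to compounds. Growth inhibition was measured against vehicle-treated controls.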

[13] = NCI Yeast Anticancer Drug Screen. Data for the bub3 strain (AID 167); settings: S. cerevisiae bub3 mutant strain, active compounds read high
Procedure, shortened: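 Part of a panel of yeast mutants defective in DNA damage repair or cell cycle regulation. Each strain is grown with compound, and inhibition is calculated relative to solvent-treated cultures.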

[14] = NCI Yeast Anticancer Drug Screen. Data for the wt2 strain (AID 169);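 further: 0% = growth of vehicle-treated yeast cultures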; settings: S. cerevisiae wt2 strain growth inhibition, active compounds read high
Procedure, shortened: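 Yeast cells were exposed to test compounds, and growth inhibition was measured relative to vehicle-treated controls.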

[15] = NCI Yeast Anticancer Drug Screen. Data for the rad50 strain (AID 155);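 further: 0% = growth of vehicle-only cultures of the same strain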; settings: S. cerevisiae rad50 strain growth inhibition, active compounds read high
Procedure, shortened: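 Cells are treated with compound, grown, and their growth is then scored against vehicle-only cultures of the same repair-deficient yeast strain.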

[16] = NCI Yeast Anticancer Drug Screen. Data for the CLN2oe strain (AID 163);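 further: 0% = growth of vehicle-only control cultures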; settings: S. cerevisiae CLN2oe strain, active compounds read high
Procedure, shortened: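 Yeast cells carrying a defined cell-cycle control alteration were exposed to test compounds. Growth inhibition was scored against vehicle-treated control cultures.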

[17] = at 5.0 µM (retest, dose inferred, filed as 0.5)
[18] = at 50.0 µM (retest, dose inferred, filed as 5.0)

Measured: growth inhibition

N#CN=Nc1cc(Cl)c(N=NC#N)cc1Cl
inactive: [1]; at 1.2 µM 22% | [1]; at 3.7 µM 10% | [1]; at 11.0 µM 12% | [1]; at 33.0 µM 29% | [2]; at 1.2 µM -25% | [2]; at 3.7 µM -15% | [2]; at 11.0 µM -13% | [2]; at 33.0 µM 13% | [3]; [17] -10% | [3]; at 50.0 µM 38.2% | [4]; at 1.2 µM -8% | [4]; at 3.7 µM -16% | [4]; at 11.0 µM -11% | [4]; at 33.0 µM 14%
active: [1]; at 100.0 µM 87% | [2]; at 100.0 µM 94% | [3]; [18] 98% | [4]; at 100.0 µM 82%

CCN(CC)CCC(=O)c1ccc(Oc2ccc(F)cc2)cc1
active: [5]; at 100.0 µM 83% | [6]; at 100.0 µM 80% | [7]; at 100.0 µM 93% | [8]; at 11.0 µM 76% | [8]; at 33.0 µM 92% | [8]; at 100.0 µM 94% | [9]; [18] 87% | [9]; at 100.0 µM 95% | [10]; at 33.0 µM 79% | [10]; at 100.0 µM 81% | [11]; at 50.0 µM 76.5% | [13]; at 33.0 µM 83% | [13]; at 100.0 µM 97% | [14]; at 33.0 µM 71% | [14]; at 100.0 µM 80% | [1]; at 33.0 µM 73% | [1]; at 100.0 µM 83% | [2]; at 100.0 µM 96% | [3]; [18] 93% | [4]; at 100.0 µM 96%
inactive: [5]; at 1.2 µM -23% | [5]; at 3.7 µM -26% | [5]; at 11.0 µM -40% | [5]; at 33.0 µM 8% | [6]; at 1.2 µM -11% | [6]; at 3.7 µM 23% | [6]; at 11.0 µM 21% | [6]; at 33.0 µM -5% | [7]; at 1.2 µM -9% | [7]; at 3.7 µM -30% | [7]; at 11.0 µM 9% | [7]; at 33.0 µM 36% | [8]; at 1.2 µM 49% | [8]; at 3.7 µM 59% | [9]; at 1.2 µM 17% | [9]; at 3.7 µM 35% | [9]; [17] 41% | [9]; at 11.0 µM 42% | [9]; at 33.0 µM 52% | [9]; at 50.0 µM 44.5% | [10]; at 1.2 µM 5% | [10]; at 3.7 µM 39% | [10]; at 11.0 µM 51% | [11]; [17] 62% | [11]; [18] 66% | [12]; [17] 21% | [12]; [18] 3% | [12]; at 50.0 µM 32.9% | [13]; at 1.2 µM 35% | [13]; at 3.7 µM 46% | [13]; [17] 55% | [13]; at 11.0 µM 58% | [13]; [18] 47% | [13]; at 50.0 µM 69.6% | [14]; at 1.2 µM 17% | [14]; at 3.7 µM 21% | [14]; at 11.0 µM 41% | [1]; at 1.2 µM 34% | [1]; at 3.7 µM 37% | [1]; at 11.0 µM 58% | [2]; at 1.2 µM -12% | [2]; at 3.7 µM -2% | [2]; at 11.0 µM 11% | [2]; at 33.0 µM 59% | [3]; [17] 65% | [3]; at 50.0 µM 47.5% | [4]; at 1.2 µM 4% | [4]; at 3.7 µM 26% | [4]; at 11.0 µM 27% | [4]; at 33.0 µM 52%

Cc1cc(CO)c(O)c(CNCc2cc(C)cc(CO)c2O)c1
inactive: [5]; at 1.2 µM 4% | [5]; at 3.7 µM 8% | [5]; at 11.0 µM 14% | [5]; at 33.0 µM 22% | [6]; at 1.2 µM 24% | [6]; at 3.7 µM 15% | [6]; at 11.0 µM 25% | [6]; at 33.0 µM 38% | [7]; at 1.2 µM -24% | [7]; at 3.7 µM -23% | [7]; at 11.0 µM -33% | [7]; at 33.0 µM -29% | [7]; at 100.0 µM -13% | [15]; at 1.2 µM 2% | [15]; at 3.7 µM 7% | [15]; [17] -25% | [15]; at 11.0 µM 2% | [15]; at 33.0 µM 19% | [9]; at 1.2 µM -14% | [9]; at 3.7 µM -7% | [9]; [17] -32% | [9]; at 11.0 µM -27% | [9]; at 33.0 µM -18% | [9]; [18] 42% | [10]; at 1.2 µM -16% | [10]; at 3.7 µM -29% | [10]; at 11.0 µM -42% | [10]; at 33.0 µM 35% | [11]; [17] -2% | [11]; [18] 22% | [16]; at 1.2 µM -10% | [16]; at 3.7 µM -24% | [16]; at 11.0 µM -25% | [16]; at 33.0 µM -14% | [12]; [17] -17% | [12]; [18] 48% | [13]; at 1.2 µM -14% | [13]; at 3.7 µM -6% | [13]; [17] -21% | [13]; at 11.0 µM -13% | [13]; at 33.0 µM -13% | [13]; [18] 52% | [13]; at 50.0 µM 68.8% | [14]; at 1.2 µM -8% | [14]; at 3.7 µM -11% | [14]; at 11.0 µM -12% | [14]; at 33.0 µM -8% | [1]; at 1.2 µM -27% | [1]; at 3.7 µM -30% | [1]; at 11.0 µM -13% | [1]; at 33.0 µM -7% | [2]; at 1.2 µM 3% | [2]; at 3.7 µM 8% | [2]; at 11.0 µM 9% | [2]; at 33.0 µM 40% | [3]; [17] 17% | [4]; at 1.2 µM 1% | [4]; at 3.7 µM -6% | [4]; at 11.0 µM -4% | [4]; at 33.0 µM 4%
active: [5]; at 100.0 µM 98% | [6]; at 100.0 µM 98% | [15]; [18] 88% | [15]; at 50.0 µM 89.5% | [15]; at 100.0 µM 98% | [9]; at 50.0 µM 77.2% | [9]; at 100.0 µM 98% | [10]; at 100.0 µM 97% | [11]; at 50.0 µM 90.6% | [16]; at 100.0 µM 98% | [12]; at 50.0 µM 72% | [13]; at 100.0 µM 98% | [14]; at 100.0 µM 98% | [1]; at 100.0 µM 98% | [2]; at 100.0 µM 99% | [3]; [18] 96% | [3]; at 50.0 µM 74.3% | [4]; at 100.0 µM 98%
